Screening results deposited in PubChem BioAssay by several laboratories.
PostGolgi ctrl: growth inhibition of yeast control strain, primary screen, counter-screen for post-Golgi transport modulator project; efflux-deficient yeast background strain, growth absorbance A615, 16 h; inhibition, % at 10 µM; 5% of 98,000 active; AID 738, 2007
PostGolgi yeast: phenotypic screen on post-Golgi transport, primary screen. post-Golgi transport phenotypic cell assay. inhibition, % at 10 µM. 0.9% of 98,000 active;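 note: yeast cells grown in 1536-well plates; yeast grown about 18 h at 30C before absorbance read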
MT1-MMP txn act: MT1-MMP promoter reporter activation – cell-based, luciferase luminescence, primary screen. 0.16% of 86,000 active. activation factor at 10 µM. HT1080 MT1-MMP promoter luciferase reporter, overnight; stronger effect = higher value;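 active = activation factor of at least 2 for MT1-MMP transcription at 10 µM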
Measles CPE: compounds protecting cells from measles virus cytopathic effect, primary screen, measles RdRp inhibitor project, single point, MLSMR library, absorbance; Measles virus-infected cells, CPE protection; protection (pct of control), % at 4 µM; 1.5% of 140,000 active; AID 841, 2007; in the data active = protection mostly above about 24%, no sharp cut-off; inactive = mostly below about 26%
* = called active by the depositor. In the library only some 5.3% were active in any assay of this set; here they are far more common. Cut-off read from the data, not from the text of the source, unless noted: active = inhibition above about 30%; inactive = the rest.

`Cc1nnc(SCC(=O)c2cc(C)n(-c3c(C)n(C)n(-c4ccccc4)c3=O)c2C)s1` gave PostGolgi ctrl 7, PostGolgi yeast 3, MT1-MMP txn act 1.1 and Measles CPE 5.
For CCOc1ccc(C(Nc2ccc(C)cc2)P2(=O)OCCC(C)O2)cc1 (configuration not stated) the results were PostGolgi ctrl 28, PostGolgi yeast -8, MT1-MMP txn act 1 and Measles CPE 9.
Screening Cc1cc(Cl)ccc1OCc1n[nH]c(=S)n1C1CCCCC1 returned PostGolgi ctrl 96*, PostGolgi yeast 99*, MT1-MMP txn act 1.4 and Measles CPE 2.
Screening COC(=O)c1c(C)n(-c2ccccc2)c2ccc(O)cc12 returned PostGolgi ctrl 43*, PostGolgi yeast 1, MT1-MMP txn act 1.1 and Measles CPE 9.
Screening COc1ccc(NC(=O)C(CC(C)C)NC(=O)c2ccccc2C)cn1 (configuration not stated) returned PostGolgi ctrl 3, PostGolgi yeast -2, MT1-MMP txn act 1 and Measles CPE 6.
`O=C(Nc1ccccc1)c1ccc[nH]1` gave Measles CPE 4.
Screening O=C(Cn1cnc2ccc(Cl)cc2c1=O)c1cccs1 returned PostGolgi ctrl -4, PostGolgi yeast -3 and Measles CPE 52*.
`O=C(NCc1ccc(F)cc1)C1CCCN1C(=O)NCc1ccccc1` (configuration not stated) gave PostGolgi ctrl 1, PostGolgi yeast 21, MT1-MMP txn act 1.1 and Measles CPE 17.
For COc1cccc(-c2nnc(NC(=O)c3ccc4ncsc4c3)o2)c1 the results were Measles CPE 15.
`CCN(CC)S(=O)(=O)c1ccc(NC(=O)COC(=O)c2ccc(-n3nc(C)cc3C)cc2)cc1` gave PostGolgi ctrl 8, PostGolgi yeast 0 and Measles CPE 9.
For COc1cccc(=O)c2c(C)n(-c3cc(C)cc(C)c3)c(C)c12 the results were PostGolgi ctrl 47*, PostGolgi yeast 20 and Measles CPE 14.
CC1=CS/C(=C(/C#N)C(=O)N2CCCCC2)N1c1ccccc1 was read as PostGolgi ctrl 2, PostGolgi yeast -1, MT1-MMP txn act 1.1 and Measles CPE 33*.
Cc1cccc(N2C(=O)CC(Sc3nc(-c4ccccc4)c4cc(Cl)ccc4n3)C2=O)c1 (configuration not stated) was read as PostGolgi ctrl 25, PostGolgi yeast -2 and Measles CPE 13.
`O=C(O)c1nn2c(c1Br)NC(c1ccccc1)CC2C(F)(F)F` (configuration not stated) gave PostGolgi ctrl 32*, PostGolgi yeast -4, MT1-MMP txn act 1.1 and Measles CPE 12.
`Cc1ccc(COc2ccc(Br)cc2/C=N/O)cc1` gave PostGolgi ctrl 44*, PostGolgi yeast 19 and Measles CPE 15.
For Cc1cc(N2CCCCCC2)nc(-c2ccccc2O)n1 the results were PostGolgi ctrl 34*, PostGolgi yeast 1, MT1-MMP txn act 1.1 and Measles CPE 40.
CC(C)(CO)NS(=O)(=O)c1ccc2c(c1)oc(=O)c1cc(S(=O)(=O)NC(C)(C)CO)ccc12 was read as PostGolgi ctrl 9, PostGolgi yeast 2, MT1-MMP txn act 1.1 and Measles CPE 61*.
Screening CC(CCc1ccccc1)NC(=O)C1CCCN(c2nnc(-n3cccc3)s2)C1 (configuration not stated) returned PostGolgi ctrl 6, PostGolgi yeast 6, MT1-MMP txn act 0.9 and Measles CPE 35*.
Screening Cc1ccc(C(=O)CCC(=O)Nc2cccc(C(F)(F)F)c2)cc1 returned PostGolgi ctrl 6, PostGolgi yeast -5 and Measles CPE 4.
Cc1csc(SCC(=O)NCc2cccs2)n1 was read as PostGolgi ctrl 38*, PostGolgi yeast 2, MT1-MMP txn act 1 and Measles CPE 3.
O=c1nc2ccccc2c2n1CC(CN1CCN(c3ccccc3F)CC1)N2 (configuration not stated) was read as PostGolgi ctrl 1, PostGolgi yeast -1 and Measles CPE 13.
Screening Brc1ccccc1-c1nnc(COc2ncnc3c2cnn3-c2ccccc2)o1 returned PostGolgi ctrl 74*, PostGolgi yeast 1, MT1-MMP txn act 1 and Measles CPE 11.
Screening CCCCC(=O)NC(=S)NNS(=O)(=O)c1ccccc1 returned Measles CPE 42*.
For CC(=O)C1=NN(c2ccccc2)C2(S1)S/C(=C\c1ccccc1)C(=O)N2c1ccccc1 (configuration not stated) the results were PostGolgi ctrl 0, PostGolgi yeast -7 and Measles CPE 34*.
Screening NC(=O)N1c2ccccc2C=Cc2ccccc21 returned MT1-MMP txn act 1.2 and Measles CPE 2.
`COC(=O)[C@@H](NC(=O)Nc1ccc(S(N)(=O)=O)cc1)C(C)C` gave Measles CPE 31*.
`Cc1ccc2oc3c(c(=O)c2c1)C(c1cccc(Br)c1)N(Cc1ccco1)C3=O` (configuration not stated) gave PostGolgi ctrl 42*, PostGolgi yeast -3, MT1-MMP txn act 1 and Measles CPE 6.
For CC1Cc2ccccc2N1C(=O)CSc1nnc2c(n1)[nH]c1ccc(F)cc12 (configuration not stated) the results were MT1-MMP txn act 1.1 and Measles CPE 7.
`N#Cc1cc2c(nc1SCc1ccccc1)CCCCC2` gave PostGolgi ctrl 31*, PostGolgi yeast -3, MT1-MMP txn act 1.2 and Measles CPE 4.
Screening COc1ccc(NC(=O)C(Sc2nnc3ccccn23)c2ccccc2)cc1Cl (configuration not stated) returned Measles CPE 10.
Screening Cc1ccc(-c2nnn(CC(=O)N(CC3CCCO3)C(C(=O)NCC3CCCO3)c3ccc(F)cc3)n2)o1 (configuration not stated) returned MT1-MMP txn act 1.3 and Measles CPE 42*.
`CCCCc1ccc(Nc2nc(CCC)cc(=O)[nH]2)cc1` gave PostGolgi ctrl 52*, PostGolgi yeast 6, MT1-MMP txn act 1 and Measles CPE 0.
`O=C(c1ccco1)N1CCN(c2ncnc3scc(-c4ccccc4)c23)CC1` gave PostGolgi ctrl 10, PostGolgi yeast 13, MT1-MMP txn act 1.2 and Measles CPE 3.
Screening CCc1oc(C(=O)O)cc1CN(CC)CC returned PostGolgi ctrl 7, PostGolgi yeast -1, MT1-MMP txn act 1.1 and Measles CPE 15.
For COc1cc([N+](=O)[O-])c(C(=O)N2CCOCC2)c([N+](=O)[O-])c1 the results were Measles CPE 8.
For CC1CC(C)CN(CCOc2ccc(Cl)cc2Cl)C1 (configuration not stated) the results were PostGolgi ctrl 29, PostGolgi yeast 89*, MT1-MMP txn act 1.1 and Measles CPE 20.
